Laboratory results from paper PMC7819943, “Rice protein-binding microarrays: a tool to detect cis-acting elements near promoter regions in rice”.
In all, about 35,000 sequences were measured (“fluorescence intensity (a.u.)”: median about 10,000, highest 2% from about 52,000 on). For the sample, the highest values were picked, then their nearest neighbours and some sequences at random.

Molecular target: T1, OsWOX13 (Oryza sativa, UniProt Q5QMM3 1-267)
T1 sequence: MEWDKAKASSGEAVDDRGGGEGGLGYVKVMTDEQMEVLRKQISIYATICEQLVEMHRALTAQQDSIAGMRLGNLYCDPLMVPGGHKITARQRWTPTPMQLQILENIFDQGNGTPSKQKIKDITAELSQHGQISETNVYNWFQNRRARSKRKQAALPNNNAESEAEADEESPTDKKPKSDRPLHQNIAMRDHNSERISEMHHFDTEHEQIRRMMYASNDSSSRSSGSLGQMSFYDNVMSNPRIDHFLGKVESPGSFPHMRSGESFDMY
Experiment: protein-binding microarray (RPBM); PBS, 2% BSA, 51.3 ng/ul salmon testes DNA, 50 uM zinc acetate, 200 nM TF, 25 C, 1 h; high values mean tight binding
Conditions: protein: recombinant; tags: N-terminal polyhistidine and DsRed monomer fusion (pET32a); label: CyDye5-dUTP incorporated in the synthesized complementary strand; 3' TTTTT single-stranded linker to array surface; dsDNA, one strand shown
In short: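 Transcription factors were made in E. coli BL21-CodonPlus as N-terminal fusions to a polyhistidine tag and DsRed, then purified on Ni–NTA. After primer extension with Cy5-dUTP and blocking with 2% BSA, a custom Agilent array was exposed for 1 h at 25 °C to 200 nM protein in PBS, 2% BSA, salmon testes DNA and 50 µM zinc acetate. Washed arrays were scanned on an Axon 4000B, and the binding signal is per-feature fluorescence intensity in arbitrary units.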

Sequence | binding signal
CTACTGATTGTATTGATTGGGTAGCTGGATTGAAGTTAATCGGAGTCACCTAGTGCAG | 57000 fluorescence intensity (a.u.)
CTTCTGATAACAACTGATTAGAAACTATGTTAATTTGATGCGGAGTCACCTAGTGCAG | 31100 fluorescence intensity (a.u.)
AAGCTGAAATTTGTTAGAGTAATAGTTGACACCATTACCACGGAGTCACCTAGTGCAG | 3160 fluorescence intensity (a.u.)
TCTCCAAGATTGATCCGCATCTCCAACTAAACCCTCTCCTCGGAGTCACCTAGTGCAG | 7230 fluorescence intensity (a.u.)
CTCCGATTAATGTGGAAATTTCTAACCTCTACAGCGAACGCGGAGTCACCTAGTGCAG | 6190 fluorescence intensity (a.u.)
TATTAAATTGGCTATAGGTGATTTGGAGCTAATAGTTAGCCGGAGTCACCTAGTGCAG | 24000 fluorescence intensity (a.u.)
TTGATTGGATAATTTTGTGGTTTGGGAAGAAATGGTGATGCGGAGTCACCTAGTGCAG | 64000 fluorescence intensity (a.u.)
CTATTAAATTGATTATATATGATTTGTAGTTTATAGTTGGCGGAGTCACCTAGTGCAG | 65100 fluorescence intensity (a.u.)
AAATCAATCTGATGGGCCGAATTGGAGGCCCATATCCGTGCGGAGTCACCTAGTGCAG | 8660 fluorescence intensity (a.u.)
ACTAATGATGGATTAATTAGGCTTAATATATTCATCTCGCCGGAGTCACCTAGTGCAG | 58100 fluorescence intensity (a.u.)
TTATAATTATTTGTGTTGCAATGTATGTTTTGTTTATATACGGAGTCACCTAGTGCAG | 9980 fluorescence intensity (a.u.)
CATAGGATCAATTTAATATATTGACATGCCATTAGGCCATCGGAGTCACCTAGTGCAG | 10600 fluorescence intensity (a.u.)
CTTAATTAGCATGAAACACAAGTAGTATATGATTACACCACGGAGTCACCTAGTGCAG | 33100 fluorescence intensity (a.u.)
GTCCTATTTGACGCTTTGATTAGACAACGCTTTGTCAATTCGGAGTCACCTAGTGCAG | 12900 fluorescence intensity (a.u.)
TTGAAATTGGAGATGATGTGACTGAAAAGTTGTGTGTGTACGGAGTCACCTAGTGCAG | 21000 fluorescence intensity (a.u.)
AAAGCATTCATGTTAATTTTCTCCTAACTCAAATCGAATGCGGAGTCACCTAGTGCAG | 3260 fluorescence intensity (a.u.)
AATTAATAAAATAAATCTATTACAGTTAACTAAAGGTATTCGGAGTCACCTAGTGCAG | 5780 fluorescence intensity (a.u.)
TTGACCAATCAATTACTCACTGGTACGGAAAACACTATAGCGGAGTCACCTAGTGCAG | 23300 fluorescence intensity (a.u.)
CCAAAATTTGATAGAATCTATTCCGAAGCGTCCAATGTTTCGGAGTCACCTAGTGCAG | 33400 fluorescence intensity (a.u.)
GATATTAGATTGGCTATAGATGAATTGGAGTTAGTAGTGGCGGAGTCACCTAGTGCAG | 52700 fluorescence intensity (a.u.)
AAGATAAAATGTATGATTGTATGCCTAATTTGAATAGTGGCGGAGTCACCTAGTGCAG | 15900 fluorescence intensity (a.u.)

Sequence | binding signal
AGTCAGCTGATTTAAATATAAACAGGGGTAAGAATTTAAGCGGAGTCACCTAGTGCAG | 15000 fluorescence intensity (a.u.)
ACCCAGGCTTTGATTGCGATGATAAACCGAGCTCGCAGCACGGAGTCACCTAGTGCAG | 13800 fluorescence intensity (a.u.)
ATTCATATAATTTGTATCACCTCAATAATAATTGGTATCACGGAGTCACCTAGTGCAG | 14700 fluorescence intensity (a.u.)
TATAATTGTTACTGTTAATTGAGGTGGGAAATACCAGGTGCGGAGTCACCTAGTGCAG | 53500 fluorescence intensity (a.u.)
ATTATTAATTTAATAGTATTGTAGTGATTCAGAGTACTAGCGGAGTCACCTAGTGCAG | 19200 fluorescence intensity (a.u.)
CAAAATTAAACTTTAAAATTCAGACTTCAGACTCCAGTGCCGGAGTCACCTAGTGCAG | 13400 fluorescence intensity (a.u.)
ATGAAATCAAGGTTTTGCAAATTGAAATCCATGTTTTGGTCGGAGTCACCTAGTGCAG | 8140 fluorescence intensity (a.u.)
ATAACTAATATAATCGAACCTGCCTCACTTAATATGTGGCCGGAGTCACCTAGTGCAG | 4830 fluorescence intensity (a.u.)
GAGTGGTAAATAATTAATTATTACATATTTGTATAAATCGCGGAGTCACCTAGTGCAG | 22800 fluorescence intensity (a.u.)
AAAAGCACATGATTATATCTCATTTTATGGTCTTAGAGCACGGAGTCACCTAGTGCAG | 3350 fluorescence intensity (a.u.)
GACCAACGGTGATTATTAACATGATCTATATCTATCTATCCGGAGTCACCTAGTGCAG | 5820 fluorescence intensity (a.u.)
TTATTGATTGATTGAATCAGACTGAAATTCCAAACCACGACGGAGTCACCTAGTGCAG | 63100 fluorescence intensity (a.u.)
GGGCCTGGTCCTGATTGGACTTCCTTATCTGTCTATCACACGGAGTCACCTAGTGCAG | 10700 fluorescence intensity (a.u.)
TTGGTGATATTGATGGAGCATGTTTTATTTGATAGAATAGCGGAGTCACCTAGTGCAG | 3390 fluorescence intensity (a.u.)
TACCCATCTTCCATTGACAGACAATTGGGCCCCACTCCGCCGGAGTCACCTAGTGCAG | 7450 fluorescence intensity (a.u.)
TCATGTAATTGTTGATAAGAGTGTCAGAATTCAGATAGTGCGGAGTCACCTAGTGCAG | 13500 fluorescence intensity (a.u.)
TAAGTTAATAGATATTTAACGTTTATAATAAGATTTGTTTCGGAGTCACCTAGTGCAG | 9590 fluorescence intensity (a.u.)
ATGACAGCAATTCCGATATCTAATAAGATTGAAAATATTGCGGAGTCACCTAGTGCAG | 14800 fluorescence intensity (a.u.)
AAAATTGAAAGTTTGATTGAAATTAGAACGATGTGACGAACGGAGTCACCTAGTGCAG | 35500 fluorescence intensity (a.u.)
GGAAAGACAGATTGAAGAAGCTGGGGTTCAAACCCAGGATCGGAGTCACCTAGTGCAG | 10300 fluorescence intensity (a.u.)
ATGAGATAAATTGATTGTTAACCATGTATGTCTCTAAGGTCGGAGTCACCTAGTGCAG | 56400 fluorescence intensity (a.u.)
